# From PubChem BioAssay AID504652 (National Center for Advancing Translational Sciences (NCATS), 2011)
# In all, about 360,000 compounds went through this assay and about 11,000 (3.1%) were called active. Cut-off read from the data, not from the text of the source: active = activity change below about -30%; inactive = the rest. The list comes from a sample in which actives are over-represented; it also holds similar structures and randomly drawn compounds.
# Biological target: D(1A) dopamine receptor (Homo sapiens) (UniProt P21728)
# Sequence (P21728 whole entry, looked up): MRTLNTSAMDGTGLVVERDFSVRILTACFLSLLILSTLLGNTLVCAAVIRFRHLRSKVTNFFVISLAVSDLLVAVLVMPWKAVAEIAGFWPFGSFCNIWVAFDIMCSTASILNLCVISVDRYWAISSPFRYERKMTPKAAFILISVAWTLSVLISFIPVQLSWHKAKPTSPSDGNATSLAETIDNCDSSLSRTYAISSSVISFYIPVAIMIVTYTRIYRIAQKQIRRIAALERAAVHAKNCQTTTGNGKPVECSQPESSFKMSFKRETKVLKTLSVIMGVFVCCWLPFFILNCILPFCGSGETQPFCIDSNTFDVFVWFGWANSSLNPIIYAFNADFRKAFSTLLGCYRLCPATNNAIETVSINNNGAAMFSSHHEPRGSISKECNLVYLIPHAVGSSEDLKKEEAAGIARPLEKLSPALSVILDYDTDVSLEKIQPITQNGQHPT
# Experiment: Antagonist of Human D 1 Dopamine Receptor: qHTS
# Conditions: HEK293 TREx D1 cells, calcium flux, dopamine EC80; at 10 µM; stronger effect = lower value
# Method in brief: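 Kinetic fluorescence of a calcium dye serves as the read-out. D1-expressing Hek293 Trex cells, induced overnight at 30 C, are exposed to compound for 180 s before an EC80 dopamine addition, then read 180 s further.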
# % is set by controls: 0 for no effect and ±100 for the full control effect.
row,Structure (SMILES),"activity change, negative = inhibition"
1,CC(C)n1c(=O)c(C=Nc2ccc(Br)cc2)c(O)n(Cc2ccco2)c1=O,14% (inactive)
2,CN1CCc2cc3c(cc2[C@H]1[C@@H]1OC(=O)c2c1ccc1c2OCO1)OCO3,-19.5% (inactive)
3,COc1ccc(C2NCc3ccc4c(c3-n3cccc32)OCO4)cc1OC (stereo not drawn),-8.31% (inactive)
4,COC(=O)C1=C(c2ccc3ccccc3c2)C[C@@H]2CC[C@H]1N2C(=O)NCCO,-40.5% (active)
5,Cc1cccc(-n2c(O)c(/C=N/N3CCOCC3)c(=O)[nH]c2=S)c1,-42.1% (active)
6,Cc1ccccc1NC(=O)COC(=O)c1cc(C)n(C2CC2)c1C,2.42% (inactive)
7,CC(=NC1CCN(Cc2ccccc2)CC1)c1c(O)n(C)c(=O)n(C)c1=O,-0.272% (inactive)
8,O=C(CN1CCCCC1)Nc1ccc(Br)cc1C(=O)c1ccccc1Cl,-26.5% (inactive)
9,CN1CCN(C(=S)SCC(=O)Nc2ccc(Cl)cc2C(=O)c2ccccc2)CC1,-39.4% (active)
10,Cn1cc(/C=C/c2nc3ccccc3c(=O)n2-c2ccccc2)c2ccccc21,11% (inactive)
11,COC(=O)C1=C(c2ccc(F)cc2F)C[C@@H]2CC[C@H]1N2C(=O)NC1CC1,25.8% (inactive)
12,CNC(=O)N(C)c1nnc(C(C)(C)C)s1,9.77% (inactive)
13,CN(c1ccccc1)c1ccc([N+](=O)[O-])c2nonc12,0.138% (inactive)
14,Cn1c(O)c(C(=Nc2ccc(F)cc2)c2ccccc2)c(=O)n(C)c1=O,-33.5% (active)
15,CCc1ccc(OCC(=O)N2CCN(CC(=O)Nc3ccccc3Cl)CC2)cc1,-5.54% (inactive)
16,CC(Cc1ccccc1)NCCC(c1ccccc1)c1ccccc1 (stereo not drawn),15.9% (inactive)
17,Cn1c(O)c(C=Nc2ccc3c(c2)CCC3)c(=O)n(C)c1=O,-5.53% (inactive)
18,OC(Cn1c2ccccc2c2ccccc21)C[n+]1ccccc1 (stereo not drawn),13.9% (inactive)
19,COc1ccccc1N=Nc1c(O)[nH]c(=S)[nH]c1=O,-9.34% (inactive)
20,Cc1ccc(-n2c(/C=C/c3cccc(C(F)(F)F)c3)nc3ccccc3c2=O)cc1,11.5% (inactive)
21,CC(C)c1ccc(OCC(=O)N2CCN(C)CC2)c(Br)c1,-34.7% (active)
22,Cc1ccc(-c2cc(C(=O)N3CCC4(CC3)OCCO4)no2)cc1,-7.04% (inactive)

row,Structure (SMILES),"activity change, negative = inhibition"
1,CC(C)c1ccc(OCC(=O)N2CCCN(C)CC2)cc1,-12.3% (inactive)
2,O=C(NC(=S)N1C[C@H]2C[C@H](C1)c1cccc(=O)n1C2)c1ccc(F)cc1,-0.512% (inactive)
3,C=CCn1c(O)c(/C=N/N2CCOCC2)c(=O)[nH]c1=S,6.62% (inactive)
4,COC(=O)C1=C(c2cccc(OCc3ccccc3)c2)C[C@@H]2CC[C@H]1N2C(=O)NCc1ccc(Br)cc1,-2.72% (inactive)
5,CCc1nc2ccccc2c(=O)n1-c1cccc(OC)c1,2.19% (inactive)
6,CCOP(=O)(OCC)C(NC(=O)NC)C(N)=O (stereo not drawn),4.22% (inactive)
7,Cc1ccc(C(C)C)c(OCC(=O)N2CCN(CC(=O)N3CCOCC3)CC2)c1,1.15% (inactive)
8,COc1ccc(CNCCc2c[nH]c3ccccc23)cc1OC,-8.11% (inactive)
9,COC(=O)C1=C(c2ccc(-c3ccccc3)c(F)c2)C[C@@H]2CC[C@H]1N2C(=O)NCc1ccc(F)cc1,-0.711% (inactive)
10,O=C(CCN1CCCCC1)NCC(=O)Nc1ccc(Br)cc1C(=O)c1ccccc1,-20.3% (inactive)
11,COC(=O)C1=C(c2ccc(Cl)c(C(F)(F)F)c2)C[C@@H]2CC[C@H]1N2C(=O)NC(C)C,-3.99% (inactive)
12,Cc1cc(C(=O)OCC(=O)Nc2c(F)cccc2F)c(C)n1C1CC1,2.31% (inactive)
13,NCCc1ccc(S(=O)(=O)F)cc1,-35.8% (active)
14,CCOCCc1c(O)[nH]c(=S)[nH]c1=O,-33.1% (active)
15,COC(=O)C1=C(c2ccc(F)cc2OCc2ccccc2)C[C@@H]2CC[C@H]1N2C(=O)NCc1ccc(Cl)cc1,12.1% (inactive)
16,Cc1ccc(NC(=O)N(Cc2ccc3c(c2)OCO3)C2CCN(Cc3ccccc3)CC2)cc1F,2.05% (inactive)
17,COc1ccc(-c2nc(CS(=O)CC(=O)N3CCC4(CC3)OCCO4)c(C)o2)cc1 (stereo not drawn),-3.25% (inactive)
18,CCN1C(=O)C(=Cc2c(C)n(CC(=O)NCC3CCCO3)c3ccccc23)C(=O)N(CC)C1=S (stereo not drawn),-0.95% (inactive)
19,CC(C)(C)[C@]1(O)C[C@@H]2OC(=O)C[C@@]23C(=O)O[C@@H]2OC(=O)[C@H](O)[C@]213,0.221% (inactive)
20,CC(C)c1c(CN(C)C(C)Cc2ccccc2)n(C)n(-c2ccccc2)c1=O (stereo not drawn),-2.93% (inactive)
21,C/C(CCc1c[nH]c2ccccc12)=N\O,1.61% (inactive)
